Data on 39 molecules can be found in PubChem BioAssay AID1251 (SRMLSC, 2008).

The experiment in a line: inhibitors of arbovirus infection in cells – cell-based, full library, 10K replicate subset, primary screen (AID 1251).
Setting [1] is: arbovirus infection cell-based antiviral screen, at 10 µM, stronger effect = higher value.

Structures are written as SMILES. Several values for one entry are separate records, joined by “and”; a condition that tells them apart may be missing. Equal entries are not always repeated. The whole screen tested about 200,000 compounds, of which about 720 (0.36%) were called active. The sample holds actives, similar compounds and a random draw of the others, so the mix is not that of the screen. Cut-off read from the data, not from the text of the source: active = inhibition above about 30%; inactive = the rest, inconclusive results apart.

In general, inhibition refers to the change of the read-out against control, counted positive when it falls. In the case of `CN(C)CCCNC(=O)/C=C/c1ccc(OCc2c(F)cccc2Cl)cc1`, under setting [1], the inhibition was -27.3% (inactive).
With `O=C(CN1CCN(S(=O)(=O)/C=C/c2ccccc2)CC1)Nc1ccc(N2CCOCC2)cc1`, the inhibition under setting [1] is -11% (inactive).
Same read-out and setting: in the case of `N#Cc1c(-c2ccc(F)cc2)nc(-c2ccccc2)[nH]c1=O` it was 6% (inactive); in that of `COc1ccc(C)cc1NC(=O)C(OC(=O)c1cccc(S(=O)(=O)N(C)c2ccccc2)c1)c1ccccc1` (stereo not given), 2.04% (inactive).
Regarding `CNC(=S)N1CCN(c2ccccn2)CC1`, the inhibition under setting [1] is 8.2% (inactive).
Consider `C=CCn1c(P(C)(=O)O)nc2ccccc21`, for which the inhibition under setting [1] was -2% (inactive) and 0.03% (inactive).
On the same count and under the same terms, in the case of `Cc1ccc(CN2CCN(Cc3ccc4ncccc4c3)CC2CCO)cc1` (stereo not given) it was 4.14% (inactive); in that of `CCCCNC(=O)Nc1c(C)cc(SC#N)cc1C`, -9.26% (inactive).
As for `O=C(Nc1nc(-c2ccncc2)cs1)C1COc2ccccc2O1` (stereo not given), the inhibition is -2.24% (inactive) (arbovirus infection cell-based antiviral screen; at 10 µM; stronger effect = higher value) and 4.95% (arbovirus infection cell-based antiviral screen; measured here: 10K subset replicate screen; at 10 µM; stronger effect = higher value).
On to `O=C(Nc1nnc(SCc2ccc(Cl)cc2Cl)s1)C1COc2ccccc2O1` (stereo not given), for which, under setting [1], the inhibition is 30.9% (active).
For `O=C(Nc1nnc(SCc2c(Cl)cccc2Cl)s1)C1CCCO1` (stereo not given), the inhibition under setting [1] was -0.49% (inactive).
For `CC(=O)Nc1ccc(OCCC[n+]2cccc(C(=O)[O-])c2)cc1`, the inhibition under setting [1] is 1.68% (inactive).
Consider `CCN(c1ccc(NC(=O)COC(=O)CCc2nc3ccccc3n2-c2ccccc2)cc1)C(C)C`, for which the inhibition under setting [1] was -15.1% (inactive).
With `Cc1c(Cl)cccc1NC(=O)Nc1ccc(C(=O)N2CCCC2)cc1`, the inhibition under setting [1] is -2.79% (inactive).
Same read-out and setting: in the case of `NC1=NC(=O)C(Cc2cccc(Cl)c2Cl)S1` (stereo not given) it was 9.95% (inactive); in that of `O=C1NC(=Nc2ccc(Cl)cc2)SC1Cc1cccc(Cl)c1Cl` (stereo not given), 30.2% (active).
For the molecule `O=C1N/C(=N\N=C\c2ccco2)SC1Cc1ccc(F)cc1` (stereo not given), under setting [1], the inhibition is 29.1% (inactive).
Regarding `Cc1ccc(C)n1NC(=O)c1ccc([N+](=O)[O-])cc1`, under setting [1], the inhibition was 0.14% (inactive).
On the same count and under the same terms, in the case of `CCOC(=O)c1c(Cc2ccc(Cl)cc2)c[nH]c1C` it was -0.75% (inactive); in that of `COc1cccc2c(O)cc(=O)n(C)c12`, -3.62% (inactive).
Take `Cc1ccc(S(=O)(=O)NCc2csc(C)n2)c(C)c1`: the inhibition under setting [1] was 12.2% (inactive).
Consider `Cc1nc(CNS(=O)(=O)c2ccc(Oc3ccccc3)cc2)cs1`, for which the inhibition under setting [1] was 10.3% (inactive).
On to `Cc1nc(CNS(=O)(=O)c2cccnc2)cs1`, for which the inhibition under setting [1] is 32.7% (active).
On the same count and under the same terms, in the case of `N#C/C(=C\c1ccc(N2CCOCC2)o1)C(=O)N1CCOCC1` it was -2.38% (inactive).
On the same count and under the same terms, in the case of `N#Cc1c(NC(=O)C2CCCO2)sc2c1CCCCC2` (stereo not given) it was 6.23% (inactive); in that of `N#Cc1c(NC(=O)CCCl)sc2c1CCCCC2`, -2.94% (inactive); in that of `N#Cc1c(NC(=O)C2CC(Cl)=CCC2C(=O)O)sc2c1CCCCC2` (stereo not given), 31.9% (active).
The same measure, in the same setting: in the case of `CC(=O)Nc1ccc(S(=O)(=O)NCC(=O)OCc2cc(=O)oc3ccc4ccccc4c23)cc1` it was 2.02% (inactive).
As for `Cc1cc(C)n2nc(C(=O)N(C)C(c3ccccc3)c3ccccc3)nc2n1`, the inhibition under setting [1] was 24.9% (inactive).
With `COc1cc(C(=O)NCc2ccc(-n3cccc3)cc2)cc(OC)c1OC`, under setting [1], the inhibition is 2.99% (inactive).
The same measure, in the same setting: in the case of `N#Cc1ccccc1Sc1ccccc1C(=O)OCC(=O)NC1CCCCC1` it was 5.04% (inactive).
On to `COC(=O)C1=C(NC(=O)C(C)(C)C)CCS1`, for which the inhibition under setting [1] was 2.37% (inactive).
Regarding `Cc1ccnc(NS(=O)(=O)c2ccc(NC(=O)c3ccc(S(=O)(=O)N(C)C)cc3)cc2)n1`, the inhibition under setting [1] is 14.3% (inactive).
On the same count and under the same terms, in the case of `Cc1c(CCOC(=O)CC23CC4CC(CC(C)(C4)C2)C3)sc[n+]1Cc1ccc([N+](=O)[O-])cc1` it was -19.1% (inactive).
For `COC(=O)C1=C(C(=O)OC)C(c2cc([N+](=O)[O-])ccc2O)c2sc(=O)[nH]c2S1` (stereo not given), under setting [1], the inhibition was -2.76% (inactive).
Regarding `Cc1ccc(NC(=O)c2ccccn2)cc1S(=O)(=O)N1CCOCC1`, the inhibition under setting [1] was 20% (inactive).
Regarding `Cc1cccc(NC(=O)NC(=S)NC(=O)c2ccccc2)c1`, the inhibition under setting [1] is 10.4% (inactive).
As to `CCC(=O)NCc1cc(-c2nn(C)c(=O)c3ccccc23)ccc1OC`, the inhibition under setting [1] is -10.6% (inactive).
The same measure, in the same setting: in the case of `O=C(COC(=O)c1ccccc1F)Nc1cc(S(=O)(=O)N2CCOCC2)ccc1N1CCCC1` it was 3.02% (inactive).
